Reference: article doi:10.1101/2024.03.05.583629

Target: pT7_6His-AlfaTag-HOXD13 (human, UniProt P35453 263-343)
Experiment: PADIT-seq
Settings: dsDNA, one strand shown

Chain of pT7_6His-AlfaTag-HOXD13 (P35453 263-343): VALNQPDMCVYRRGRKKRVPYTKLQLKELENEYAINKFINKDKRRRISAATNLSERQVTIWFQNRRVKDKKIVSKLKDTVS

Sequence	binding signal [log2FC]
CTCGAGGATATCAAGATCTGGCCTCGGCCTAGTAAAAGGAACCTCTAGCTAGCCGACTCACTATAGGGATAATCGCCCTGAGCAAAGACC	2.42 ± 0.0781
CTCGAGGATATCAAGATCTGGCCTCGGCATTTTATTAGGAACCTCTAGCTAGCCGACTCACTATAGGGATAATCGCCCTGAGCAAAGACC	3.28 ± 0.0692
CTCGAGGATATCAAGATCTGGCCTCGGCCATATAAAAGGAACCTCTAGCTAGCCGACTCACTATAGGGATAATCGCCCTGAGCAAAGACC	2.76 ± 0.0974
CTCGAGGATATCAAGATCTGGCCTCGGCCGCCCAGCAGGAACCTCTAGCTAGCCGACTCACTATAGGGATAATCGCCCTGAGCAAAGACC	-0.927 ± 0.127
CTCGAGGATATCAAGATCTGGCCTCGGCGCATTAAAAGGAACCTCTAGCTAGCCGACTCACTATAGGGATAATCGCCCTGAGCAAAGACC	1.77 ± 0.0683
CTCGAGGATATCAAGATCTGGCCTCGGCTTTTTAAGGGGAACCTCTAGCTAGCCGACTCACTATAGGGATAATCGCCCTGAGCAAAGACC	1.83 ± 0.0924
CTCGAGGATATCAAGATCTGGCCTCGGCTTTTTATCAGGAACCTCTAGCTAGCCGACTCACTATAGGGATAATCGCCCTGAGCAAAGACC	2.36 ± 0.0842
CTCGAGGATATCAAGATCTGGCCTCGGCAATTGGGCGGGAACCTCTAGCTAGCCGACTCACTATAGGGATAATCGCCCTGAGCAAAGACC	-0.563 ± 0.097
CTCGAGGATATCAAGATCTGGCCTCGGCGAACTAAAAGGAACCTCTAGCTAGCCGACTCACTATAGGGATAATCGCCCTGAGCAAAGACC	-0.56 ± 0.0894
CTCGAGGATATCAAGATCTGGCCTCGGCCGCCCAGTTGGAACCTCTAGCTAGCCGACTCACTATAGGGATAATCGCCCTGAGCAAAGACC	-0.996 ± 0.138
CTCGAGGATATCAAGATCTGGCCTCGGCCTTTTAGGGGGAACCTCTAGCTAGCCGACTCACTATAGGGATAATCGCCCTGAGCAAAGACC	1.1 ± 0.083
CTCGAGGATATCAAGATCTGGCCTCGGCGTAATAAAAGGAACCTCTAGCTAGCCGACTCACTATAGGGATAATCGCCCTGAGCAAAGACC	2.86 ± 0.0699
CTCGAGGATATCAAGATCTGGCCTCGGCGACGTAAAAGGAACCTCTAGCTAGCCGACTCACTATAGGGATAATCGCCCTGAGCAAAGACC	0.404 ± 0.076
CTCGAGGATATCAAGATCTGGCCTCGGCGTTTTAGGAGGAACCTCTAGCTAGCCGACTCACTATAGGGATAATCGCCCTGAGCAAAGACC	1.64 ± 0.105
CTCGAGGATATCAAGATCTGGCCTCGGCGTTATAAAAGGAACCTCTAGCTAGCCGACTCACTATAGGGATAATCGCCCTGAGCAAAGACC	2.4 ± 0.0697
CTCGAGGATATCAAGATCTGGCCTCGGCGTAGTAAAAGGAACCTCTAGCTAGCCGACTCACTATAGGGATAATCGCCCTGAGCAAAGACC	2.18 ± 0.0733
CTCGAGGATATCAAGATCTGGCCTCGGCCTTTTATAGGGAACCTCTAGCTAGCCGACTCACTATAGGGATAATCGCCCTGAGCAAAGACC	3.21 ± 0.0791
CTCGAGGATATCAAGATCTGGCCTCGGCATTTTACTGGGAACCTCTAGCTAGCCGACTCACTATAGGGATAATCGCCCTGAGCAAAGACC	2.8 ± 0.0813
CTCGAGGATATCAAGATCTGGCCTCGGCATTTTAGATGGAACCTCTAGCTAGCCGACTCACTATAGGGATAATCGCCCTGAGCAAAGACC	0.542 ± 0.096

Sequence	binding signal [log2FC]
CTCGAGGATATCAAGATCTGGCCTCGGCCGCTTAAAAGGAACCTCTAGCTAGCCGACTCACTATAGGGATAATCGCCCTGAGCAAAGACC	0.46 ± 0.0911
CTCGAGGATATCAAGATCTGGCCTCGGCGTTTTACCGGGAACCTCTAGCTAGCCGACTCACTATAGGGATAATCGCCCTGAGCAAAGACC	1.01 ± 0.0969
CTCGAGGATATCAAGATCTGGCCTCGGCCGCCCATTAGGAACCTCTAGCTAGCCGACTCACTATAGGGATAATCGCCCTGAGCAAAGACC	-0.218 ± 0.102
CTCGAGGATATCAAGATCTGGCCTCGGCGCGGGAGCGGGAACCTCTAGCTAGCCGACTCACTATAGGGATAATCGCCCTGAGCAAAGACC	-0.635 ± 0.137
CTCGAGGATATCAAGATCTGGCCTCGGCTCGATAAAAGGAACCTCTAGCTAGCCGACTCACTATAGGGATAATCGCCCTGAGCAAAGACC	1.03 ± 0.106
CTCGAGGATATCAAGATCTGGCCTCGGCGTTTTAAAGGGAACCTCTAGCTAGCCGACTCACTATAGGGATAATCGCCCTGAGCAAAGACC	2.48 ± 0.082
CTCGAGGATATCAAGATCTGGCCTCGGCCTTTTACAAGGAACCTCTAGCTAGCCGACTCACTATAGGGATAATCGCCCTGAGCAAAGACC	3.37 ± 0.074
CTCGAGGATATCAAGATCTGGCCTCGGCCAAATAAAAGGAACCTCTAGCTAGCCGACTCACTATAGGGATAATCGCCCTGAGCAAAGACC	2.65 ± 0.0828
CTCGAGGATATCAAGATCTGGCCTCGGCTGCTTAAAAGGAACCTCTAGCTAGCCGACTCACTATAGGGATAATCGCCCTGAGCAAAGACC	0.659 ± 0.091
CTCGAGGATATCAAGATCTGGCCTCGGCCTTTTACATGGAACCTCTAGCTAGCCGACTCACTATAGGGATAATCGCCCTGAGCAAAGACC	1.85 ± 0.0771
CTCGAGGATATCAAGATCTGGCCTCGGCATTTTATAAGGAACCTCTAGCTAGCCGACTCACTATAGGGATAATCGCCCTGAGCAAAGACC	3.26 ± 0.0841
CTCGAGGATATCAAGATCTGGCCTCGGCTGGATAAAAGGAACCTCTAGCTAGCCGACTCACTATAGGGATAATCGCCCTGAGCAAAGACC	-0.165 ± 0.087
CTCGAGGATATCAAGATCTGGCCTCGGCTCTCTAAAAGGAACCTCTAGCTAGCCGACTCACTATAGGGATAATCGCCCTGAGCAAAGACC	0.412 ± 0.105
CTCGAGGATATCAAGATCTGGCCTCGGCCTCATAAAAGGAACCTCTAGCTAGCCGACTCACTATAGGGATAATCGCCCTGAGCAAAGACC	3.06 ± 0.0788
CTCGAGGATATCAAGATCTGGCCTCGGCCGCCCATATGGAACCTCTAGCTAGCCGACTCACTATAGGGATAATCGCCCTGAGCAAAGACC	-0.841 ± 0.12
CTCGAGGATATCAAGATCTGGCCTCGGCCGCCCAATAGGAACCTCTAGCTAGCCGACTCACTATAGGGATAATCGCCCTGAGCAAAGACC	-0.536 ± 0.118
CTCGAGGATATCAAGATCTGGCCTCGGCTAAGTAAAAGGAACCTCTAGCTAGCCGACTCACTATAGGGATAATCGCCCTGAGCAAAGACC	0.166 ± 0.108
CTCGAGGATATCAAGATCTGGCCTCGGCTTTTTAGCTGGAACCTCTAGCTAGCCGACTCACTATAGGGATAATCGCCCTGAGCAAAGACC	-0.298 ± 0.114
CTCGAGGATATCAAGATCTGGCCTCGGCCCATTAAAAGGAACCTCTAGCTAGCCGACTCACTATAGGGATAATCGCCCTGAGCAAAGACC	2.92 ± 0.0908

Sequence	binding signal [log2FC]
CTCGAGGATATCAAGATCTGGCCTCGGCCGGTTAAAAGGAACCTCTAGCTAGCCGACTCACTATAGGGATAATCGCCCTGAGCAAAGACC	0.716 ± 0.0773
CTCGAGGATATCAAGATCTGGCCTCGGCTATCTAAAAGGAACCTCTAGCTAGCCGACTCACTATAGGGATAATCGCCCTGAGCAAAGACC	-0.377 ± 0.118
CTCGAGGATATCAAGATCTGGCCTCGGCTTTTTAAATGGAACCTCTAGCTAGCCGACTCACTATAGGGATAATCGCCCTGAGCAAAGACC	1.81 ± 0.0949
CTCGAGGATATCAAGATCTGGCCTCGGCATTTTACCTGGAACCTCTAGCTAGCCGACTCACTATAGGGATAATCGCCCTGAGCAAAGACC	-0.0491 ± 0.129
CTCGAGGATATCAAGATCTGGCCTCGGCTTTTTATGTGGAACCTCTAGCTAGCCGACTCACTATAGGGATAATCGCCCTGAGCAAAGACC	2.89 ± 0.0872
CTCGAGGATATCAAGATCTGGCCTCGGCCGCCCATAAGGAACCTCTAGCTAGCCGACTCACTATAGGGATAATCGCCCTGAGCAAAGACC	-0.213 ± 0.101
CTCGAGGATATCAAGATCTGGCCTCGGCCGCCCATTCGGAACCTCTAGCTAGCCGACTCACTATAGGGATAATCGCCCTGAGCAAAGACC	-0.894 ± 0.121
CTCGAGGATATCAAGATCTGGCCTCGGCGTTGTAAAAGGAACCTCTAGCTAGCCGACTCACTATAGGGATAATCGCCCTGAGCAAAGACC	2.39 ± 0.0772
CTCGAGGATATCAAGATCTGGCCTCGGCTTTTTAACCGGAACCTCTAGCTAGCCGACTCACTATAGGGATAATCGCCCTGAGCAAAGACC	0.739 ± 0.095
CTCGAGGATATCAAGATCTGGCCTCGGCATTTTATGGGGAACCTCTAGCTAGCCGACTCACTATAGGGATAATCGCCCTGAGCAAAGACC	3.25 ± 0.0762
CTCGAGGATATCAAGATCTGGCCTCGGCATTTTATTGGGAACCTCTAGCTAGCCGACTCACTATAGGGATAATCGCCCTGAGCAAAGACC	3.32 ± 0.0805
CTCGAGGATATCAAGATCTGGCCTCGGCGTTTTACAGGGAACCTCTAGCTAGCCGACTCACTATAGGGATAATCGCCCTGAGCAAAGACC	2.89 ± 0.0835
CTCGAGGATATCAAGATCTGGCCTCGGCGCGATAGCGGGAACCTCTAGCTAGCCGACTCACTATAGGGATAATCGCCCTGAGCAAAGACC	-0.758 ± 0.131
CTCGAGGATATCAAGATCTGGCCTCGGCCGCCCATCAGGAACCTCTAGCTAGCCGACTCACTATAGGGATAATCGCCCTGAGCAAAGACC	-1.02 ± 0.114
CTCGAGGATATCAAGATCTGGCCTCGGCTTTTTACACGGAACCTCTAGCTAGCCGACTCACTATAGGGATAATCGCCCTGAGCAAAGACC	2.25 ± 0.079
CTCGAGGATATCAAGATCTGGCCTCGGCCTCCTAAAAGGAACCTCTAGCTAGCCGACTCACTATAGGGATAATCGCCCTGAGCAAAGACC	0.715 ± 0.108
CTCGAGGATATCAAGATCTGGCCTCGGCATACTAAAAGGAACCTCTAGCTAGCCGACTCACTATAGGGATAATCGCCCTGAGCAAAGACC	0.619 ± 0.0967
CTCGAGGATATCAAGATCTGGCCTCGGCATTTTAAACGGAACCTCTAGCTAGCCGACTCACTATAGGGATAATCGCCCTGAGCAAAGACC	1.29 ± 0.0911
CTCGAGGATATCAAGATCTGGCCTCGGCCAACTAAAAGGAACCTCTAGCTAGCCGACTCACTATAGGGATAATCGCCCTGAGCAAAGACC	0.0444 ± 0.126
